From PubChem BioAssay (NCATS)
Results filed as inconclusive are left out. Activity calls are given as the source filed them. The call rests on the fitted dose curve; in most records, active means well fitted activation curve with a large enough effect in the main read-out, with a control signal flat (not every such curve was filed as active); inconclusive means small, poorly fitted or top-dose-only effect, or effect the other way, or a change in a side signal; inactive means flat fitted curve, though single readings scatter.

These compounds were tested against 3',5'-cyclic-AMP phosphodiesterase 4B (Homo sapiens) (UniProt Q07343) (assay: qHTS Assay for Inhibitors of PDE-IV (AID 607; further: % of control where 0% means no effect)). Conditions: HEK293 ACTOne CNG channel cells, membrane potential fluorescence; series mostly up to 22.9 µM; activation (PDE inhibition): at the top concentration.
3',5'-cyclic-AMP phosphodiesterase 4B (Homo sapiens), sequence (Q07343 whole entry, looked up): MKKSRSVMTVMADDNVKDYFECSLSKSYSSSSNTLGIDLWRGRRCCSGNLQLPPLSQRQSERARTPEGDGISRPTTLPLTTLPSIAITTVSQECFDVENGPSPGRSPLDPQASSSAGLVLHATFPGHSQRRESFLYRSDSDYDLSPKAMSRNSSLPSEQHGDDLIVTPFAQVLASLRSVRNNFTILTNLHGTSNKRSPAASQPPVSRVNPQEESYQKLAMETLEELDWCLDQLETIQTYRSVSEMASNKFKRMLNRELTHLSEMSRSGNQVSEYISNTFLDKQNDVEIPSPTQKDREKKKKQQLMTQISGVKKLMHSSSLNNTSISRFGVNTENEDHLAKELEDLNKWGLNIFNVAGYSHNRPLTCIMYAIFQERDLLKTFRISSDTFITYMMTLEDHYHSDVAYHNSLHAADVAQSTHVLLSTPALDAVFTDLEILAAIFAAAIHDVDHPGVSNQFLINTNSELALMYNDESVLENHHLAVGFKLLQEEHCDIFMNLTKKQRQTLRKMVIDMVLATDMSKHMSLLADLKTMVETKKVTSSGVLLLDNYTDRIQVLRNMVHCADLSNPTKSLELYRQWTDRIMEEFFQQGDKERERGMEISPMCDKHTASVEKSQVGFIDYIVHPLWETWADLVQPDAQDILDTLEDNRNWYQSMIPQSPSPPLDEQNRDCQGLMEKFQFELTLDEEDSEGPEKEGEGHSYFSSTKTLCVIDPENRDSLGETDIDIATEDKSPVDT
From the text: NIH Chemical Genomics Center [NCGC]
NIH Molecular Libraries Screening Centers Network [MLSCN]
The cyclic nucleotide phosphodiesterases (PDEs) are proteins that catalyze hydrolysis of 3', 5'-cyclic nucleotides, such as cyclic adenosine monophosphate (cAMP) and cyclic guanosine monophosphate (cGMP), to their corresponding 5'-nucleotide monophosphates. These enzymes play an important role in controlling cellular concentrations of cyclic nucleotides and have a central role in a variety of intracellular signaling events. cAMP PDEs are emerging as a promising class of drug targets in asthma and cardiovascular disease therapeutic areas.
There are no commercially available cell-based screening assays for PDE inhibitors: currently biochemical assays are done using pure substrates (cAMP or cGMP) and purified recombinant PDE enzymes. As with other biochemical screens on intracellular targets, false positives and false negatives may result from issues involving cell membrane permeability, cellular metabolism, and the like.
Here we report the development of a cell-based screening assay for cAMP phosphodiesterase (PDE) inhibitors. The assay is based on the BD ACTOne# technology (BD Biosciences) which utilizes a modified cyclic nucleotide-gated channel (CNG) to monitor intracellular cAMP changes in live cells. The CNG channel is localized on the plasma membrane, and opens when the intracellular cAMP level increases, resulting in ion flux and cell membrane depolarization. The influx of cations through the CNG channel can be quantified using membrane potential (MP) dyes. We modified the BD ACTOne technology to allow the detection of PDE inhibitors, and performed an inhibitor screen for PDE-IV, which is expressed endogenously in HEK293 cells. We optimized this assay in homogeneous 1536-well plate assay format for high throughput screening.
NCGC Assay Protocol Summary:
The medium contained 10% FBS (Invitrogen), 2 mM L-glutamine, and 250 ug/ml G418 (Cellgro) and 1 ug/ml puromycin (Clontech). ACTOneTM parental cells (BD Biosciences) were maintained in the same medium without puromycin.
The activity of the CNG channel was measured by BD ACTOneTM membrane potential dye kit (BD Biosciences). Forskolin, a positive control for cAMP activation and RO 20-1724, a PDE inhibitor, were both purchased from Sigma and solublized in DMSO.
Sequence,Parameter,Value,Description
1,Reagent,3 uL,1000 cells/well 1536 TC treated Black plate
3,Compound,0.5 uL,Kalypsys dispense RO 20-1724 100 uM final [A]
4,Reagent,3 uL,BD membrane potential dye
6,Compound,23 nL,Final concentration was 0.7nM to 22.9uM
8,Detector,EX 535 / EM 590 [B],Envision
Footnotes: [A] The stock 2 mM RO 20-1724 PDE inhibitor was made in 10 % DMSO. Parental cell line received 10 uM forskolin + 100 uM RO. [B] Envsion settings: Bottom Excitation 535/20 nm top emission 590/20, gain of 150 and 5 flashes per well.
Keywords: PDE, PDE-IV, cytotoxicity, flourescence, MLSMR, MLSCN, NIH Roadmap, qHTS, NCGC

| SMILES | Potency | activation (PDE inhibition) |
| --- | --- | --- |
| N[C@@H](C(=O)O)c1ccc(C(=O)O)c(C(=O)O)c1 | inactive | – |
| CSc1nc(N)c2ncn([C@H]3O[C@H](COP(=O)(O)OP(=O)(O)OP(=O)(O)O)[C@@H](O)[C@@H]3O)c2n1 | – | -6.59% (inactive) |
| N[C@@H](C(=O)O)c1ccc(C(=O)O)c(O)c1 | – | -18.6% (inactive) |
| NCCCCCCNS(=O)(=O)c1cccc2ccccc12 | – | -5.75% (inactive) |
| C[C@@H]1Nc2ccc(Cl)cc2S(=O)(=O)N1 | – | 12.7% (inactive) |
| C[N+](C)(C)CCCCCNCC12CC3CC(CC(C3)C1)C2 | – | 11.5% (inactive) |
| CC[N+](CC)(CC)CC | – | 13.2% (inactive) |
| O=C(O)c1c(Br)c(Br)c(Br)c(Br)c1C1c2ccc(O)cc2Oc2cc(O)ccc21 | – | -1.47% (inactive) |
| COC(=O)[C@H]1[C@@H]2C[C@H]3c4[nH]c5ccccc5c4CCN3C[C@@H]2CC[C@@H]1O | – | 25.4% (inactive) |
| OC[C@@H]1O[C@@H](n2cnc3c(NC4CCCC4)ncnc32)[C@H](O)[C@H]1O | – | 10.1% (inactive) |
| C[C@@]12CC[C@@H]3c4ccc(O)cc4C[C@H](CCCCCCCCCS(=O)CCCC(F)(F)C(F)(F)F)[C@H]3[C@@H]1CC[C@@H]2O (stereo not given in full) | – | -26.1% (inactive) |
| CCCCCCc1c(C[C@H](N)C(=O)O)o[nH]c1=O | inactive | – |
| NC1(C(=O)O)CCC1 | – | 18.9% (inactive) |
| NC(N)=NN=Cc1c(Cl)cccc1Cl | – | 3.07% (inactive) |
| N[C@]1(C(=O)O)CCc2cc(C(=O)O)ccc21 | inactive | – |
| NCCCNCCCCN(CCCN)/[N+]([O-])=N/O | – | -5% (inactive) |
| CCN(Cc1ccncc1)C(=O)[C@@H](CO)c1ccccc1 | inactive | – |
| CCNCCCNCCCNCCCNCC | – | 6.56% (inactive) |
| COc1ccccc1N1CCN(CCN2C(=O)c3ccccc3C(C)(C)C2=O)CC1 | – | -19.3% (inactive) |
| N[C@]1(C(=O)O)CCc2cc(P(=O)(O)O)ccc21 | – | 8.22% (inactive) |

| SMILES | Potency | activation (PDE inhibition) |
| --- | --- | --- |
| CC(C)(C)c1ccc(S(=O)(=O)/C=C\C#N)cc1 | – | -11% (inactive) |
| C[C@H](NC[C@H](O)CP(=O)(O)Cc1ccccc1)c1ccc(Cl)c(Cl)c1 | – | 5.84% (inactive) |
| N[C@H](C(=O)O)c1nn[nH]n1 | – | -6.32% (inactive) |
| COc1ccc(C(OCCN2CCC[C@@H](C(=O)O)C2)(c2ccc(OC)cc2)c2ccc(OC)cc2)cc1 | – | 11.6% (inactive) |
| O=C(NCCNC[C@@H](O)COc1ccc(O)cc1)N1CCOCC1 | inactive | – |
| O=C1CCc2c(ccc3ccccc23)O1 | – | 7.28% (inactive) |
| Cc1nc(N=Nc2cc(S(=O)(=O)O)ccc2S(=O)(=O)O)c(COP(=O)(O)O)c(C=O)c1O | – | 2.23% (inactive) |
| Cn1cnc2c(NC3CCCC3)ncnc21 | – | 9.81% (inactive) |
| COc1cc(N)c(Cl)cc1C(=O)CCC1CCN(CCNS(C)(=O)=O)CC1 | – | -29.2% (inactive) |
| NC[C@](O)(CS(=O)(=O)O)c1ccc(Cl)cc1 | – | 10.1% (inactive) |
| Cc1cc([C@](C)(N)C(=O)O)ccc1P(=O)(O)O | – | -20.9% (inactive) |
| CCOC(=O)[C@@]12C[C@@H]1/C(=N/O)c1ccccc1O2 | – | 16.8% (inactive) |
| COc1cc(OC)c(C(=O)CCCCN2CCC3(CC2)NC(=O)NC3=O)cc1NS(=O)(=O)c1ccc(C(F)(F)F)cc1 | – | -11.1% (inactive) |
| CC(=O)N1CCN(C)CC1 | – | 3.51% (inactive) |
| CCOC(=O)[C@H](N)/C=C(\C)CP(=O)(O)O | – | -1.57% (inactive) |
| OC[C@H]1NC[C@@H](O)[C@@H](O)[C@H]1O | – | 12.2% (inactive) |
| CC(C)SC(=N)N | – | 28.5% (inactive) |
| O=C(N/N=C\c1ccccc1O)c1ccccc1O | – | 7.87% (inactive) |
| CN1CCc2cc3c(cc2[C@@H]1[C@@H]1C(=O)Oc2c1ccc1c2OCO1)OCO3 | – | -21.8% (inactive) |
| Nc1[nH]nc2nc3ccccc3nc12 | – | -28.3% (inactive) |
